High-throughput results from PubChem.
Mcl1 Noxa PPI = Mcl-1/Noxa interaction inhibition; Q07820; TR-FRET Mcl-1/Noxa peptide binding, 2 h; inhibition, % at 21.7 µM; 220,000 compounds, 1.5% hits;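 active = compounds that cut the protein-peptide binding signal by more than 50% relative to plate controls in a single-dose test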;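 also: His-tagged Mcl-1 with rhodamine Noxa BH3 peptide and terbium anti-His antibody; 0% = Mcl-1 plus Noxa peptide wells and 100% = peptide-only wells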
Target sequence (Q07820 whole entry, looked up): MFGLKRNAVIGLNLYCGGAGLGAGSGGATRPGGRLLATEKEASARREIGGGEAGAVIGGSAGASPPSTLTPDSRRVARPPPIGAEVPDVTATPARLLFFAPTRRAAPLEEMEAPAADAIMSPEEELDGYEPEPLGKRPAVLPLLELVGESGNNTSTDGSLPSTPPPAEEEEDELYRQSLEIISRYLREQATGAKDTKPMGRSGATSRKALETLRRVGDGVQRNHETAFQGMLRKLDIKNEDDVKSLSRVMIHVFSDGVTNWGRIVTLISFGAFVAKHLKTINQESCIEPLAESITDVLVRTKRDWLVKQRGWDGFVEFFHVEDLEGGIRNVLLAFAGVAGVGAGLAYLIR
Hck Nef HTS = blocks Nef-activated human Hck kinase | P08631 | Recombinant Hck-YEEI plus Nef, Z-Lyte FRET kinase assay | inhibition, % at 20 µM | 220,000 compounds, 0.68% hits;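 active = Hck-Nef kinase inhibition above about 50%, limit read from the data; inactive = inhibition below that limit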;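 also: 0% = DMSO with Hck plus Nef and 100% = Hck alone without Nef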
Mcl1 Bid PPI = disrupts binding of human Mcl-1 to Bid peptide; Q07820; TR-FRET Mcl-1/Bid-Dy647 peptide binding, 1536-well; inhibition, % at 21.7 µM; 220,000 compounds, 0.97% hits; AID 1021;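 active = compounds that cut the binding signal by more than half at the single screening dose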;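 also: His-tagged Mcl-1 with europium anti-His antibody binding Bid BH3 peptide; 0% = Mcl-1 plus peptide wells and 100% = peptide-only wells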
Mcl-1 Bim block = inhibitors of Bim-Mcl-1 interaction, human. Q07820. Bead-based flow cytometry, Bim peptide-Mcl-1 binding. inhibition, % at 10 µM. 190,000 compounds, 0.1% hits; in the data active = inhibition above about 40%;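 also: 0% = no compound tracer wells and 100% = peptide blocker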
14-3-3 Bad inh = disrupts binding of bovine 14-3-3 zeta to phospho-Bad peptide; AID 781; inhibition, % at 21.7 µM; 220,000 compounds, 0.71% hits; P63103; TR-FRET 14-3-3zeta/Dy647-pBad peptide displacement, 1 h;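 active = inhibition above about 70%, limit read from the data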;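 also: 0% = full 14-3-3 plus peptide FRET controls and 100% = background without 14-3-3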
Target sequence (P63103 whole entry, looked up): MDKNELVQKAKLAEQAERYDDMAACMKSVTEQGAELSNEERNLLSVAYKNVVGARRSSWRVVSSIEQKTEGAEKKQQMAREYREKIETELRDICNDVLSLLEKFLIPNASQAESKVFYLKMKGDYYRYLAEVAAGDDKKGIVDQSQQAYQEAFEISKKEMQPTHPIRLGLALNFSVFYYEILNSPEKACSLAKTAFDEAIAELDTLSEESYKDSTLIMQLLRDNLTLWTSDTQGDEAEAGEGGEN
eIF4E 4G PPI = inhibitors of eIF4E and eIF4G interaction in translation initiation | TR-FRET eIF4E-eIF4GI(517-606) binding, 2 h | inhibition, % at 21.7 µM | AID 782 | P63073+Q04637 | 220,000 compounds, 0.37% hits;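 active = inhibition above about 30%, limit read from the data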;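 also: 0% = full FRET control wells and 100% = background wells lacking eIF4GI fragment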
* = called active by the depositor; . = no result given; [ ] = remark or other dose. The list is not random: actives were taken first. Their share in the collection is about 3.5%.

SMILES	Mcl1 Noxa PPI	Hck Nef HTS	Mcl1 Bid PPI	Mcl-1 Bim block	14-3-3 Bad inh	eIF4E 4G PPI
Cc1ccc(CNC(=O)c2ccc(-n3cccc3)cc2)cc1	81*	14	-61	3	31	38*
Cc1c(C(=O)N/N=C/c2ccc(O)c(Br)c2)sc(N)c1C#N	72*	10	-24	6	4	-3
Cn1ncc(Cl)c1C(=O)Nc1cccc(Cl)c1	52*	5	4	-1	15	8
CCOC(=O)N1CCN(CC(=O)N2CCC(C(N)=O)CC2)CC1	-7	23	-34	-2	-5	1
COc1cc(CNc2ccc(N3CCCC3)cc2)cc(Cl)c1OC	72*	6	-30	11	6	17
COc1ccc(NC(=O)c2cc3sccc3n2Cc2ccc(F)cc2)cc1OC	-50	3	58*	-2	5	1
COc1cccc(OC)c1OCCCCN1CCCC1	22	0	31	-6	74*	-4
O=C(CCCN1C(=O)c2ccccc2C1=O)NCCCn1ccnc1	19	0	82*	-1	2	1
CS(=O)(=O)c1cc([N+](=O)[O-])c(Sc2nc3ccccc3[nH]2)c([N+](=O)[O-])c1	45	0	-35	2	87*	-6
O=C(Nc1ccc(-c2nc3c(ccc4ccccc43)o2)cc1)c1ccco1	1	-10	-5	-3	12	-4
O=C(CNC(=O)c1ccc(S(=O)(=O)N2CCCC2)cc1)N/N=C/c1ccc(Cl)cc1Cl	7	-6	-6	98*	-1	-16
COc1ccc(NC(=O)CSc2ccccn2)cc1OC	-6	-1	-17	-4	72*	-3
COc1ccc(/C=N/NC(=O)c2nc(Cl)c(Cl)c(N)c2Cl)cc1COc1ccc(F)cc1F	14	1	-14	-3	5	-3
COc1ccc(Nc2nc(-c3cccc([N+](=O)[O-])c3)nc3ccccc23)c(OC)c1	27	1	34	-6	17	-3
Cc1ccccc1-n1c(SCC(=O)N/N=C/C=C/c2ccccc2[N+](=O)[O-])nc2ccccc2c1=O	63*	3	0	-1	-1	5
COC(=O)C1CCCN1C(=O)COc1ccc(Cl)cc1Br (stereo not drawn)	-3	4	-5	-1	0	0
COc1ccc(-c2ccnc3nc(-n4cccc4)nn23)cc1	51*	9	14	-3	45	-3
COc1cccc(Oc2cncnc2-c2ccc(OC)cc2O)c1	10	2	-8	0	-8	0
Cc1ccccc1N1CN(Cc2ccco2)CNC1=S	15	1	-40	-5	-6	-5
C=CSc1sc(Cl)c(N(CC)CC)c1[N+](=O)[O-]	52*	28	-55	-1	-5	0
CCOc1ccc(C(C)=O)cc1N1C(=O)C2C3C=CC(O3)C2C1=O (stereo not drawn)	63*	0	8	0	2	9
Cc1cc(C)c2nc(N3CCCN(C(=O)c4ccco4)CC3)c(C#N)cc2c1	73*	15	55*	1	12	6
CCOc1cc(NC(=S)NCC2CCCO2)c(OCC)cc1NC(=O)c1cccc(C)c1 (stereo not drawn)	-10	0	-36	3	-6	0
O=C(Cn1c(C(F)(F)F)nc2ccccc21)c1ccc(Br)cc1	-11	-1	-2	0	0	-1
Nc1c2c(nc3sc4c(c13)CCCC4)CCCCCC2	13	59*	-5	-3	6	-3
SMILES	Mcl1 Noxa PPI	Hck Nef HTS	Mcl1 Bid PPI	Mcl-1 Bim block	14-3-3 Bad inh	eIF4E 4G PPI
O=C1CN(C(=O)c2cccs2)c2ccccc2N1	-5	3	-15	5	53	47*
Oc1nc(Nc2ccc(F)cc2)sc1/C=C1\C=Nc2ccccc21	102*	25	32	.	7	-6
CCC(C)c1ccccc1OCCn1ccnc1 (stereo not drawn)	15	8	18	-5	24	1
COc1ccc(Nc2nc(-c3ccc4c(c3)NC(=O)CO4)cs2)cc1	29	-2	-28	-3	-5	2
CC(C)C(O)(C#CCN1CCCCC1)c1ccccc1 (stereo not drawn)	31	2	18	-2	80*	-12
Cc1sc(NC(=O)CSc2nnc(-c3ccc(F)cc3)o2)c(C#N)c1C	12	6	59*	0	26	-25
Cc1ccccc1NC(=O)Cn1nnc2c(cnn2-c2ccc(F)cc2)c1=O	-7	0	-17	-3	30	41*[fluorescence artefact?]
CCCCn1c(SCC(=O)NCCOC)nc2ccc(N3CCOCC3)cc2c1=O	89*	0	-34	-3	0	3
COc1cc(/C=C2\SC(=Nc3c(C)n(C)n(-c4ccccc4)c3=O)NC2=O)ccc1O	51*	4	-35	0	-11	7
COc1ccc(CN2CCOCC2)c(C)c1C	27	0	28	-2	71*	2
COc1ccc(/C=N/NC(=O)c2ccc(Cn3cc([N+](=O)[O-])cn3)o2)cc1O	15	6	-9	2	-4	3
COc1cc(/C=N/NC(=O)c2sc(N)c(C#N)c2C)ccc1O	-11	8	-24	-2	7	1
Oc1cccc(Nc2nc(NCC3CCCO3)c3ccccc3n2)c1 (stereo not drawn)	58*	0	9	0	63	-1
COc1ccc(NC2c3ccccc3C(=O)N2Cc2ccccc2Cl)cc1OC (stereo not drawn)	23	1	-89	.	-1	4
NC1=NC(=O)/C(=C\c2ccc(O)c([N+](=O)[O-])c2)S1	18	19	-2	25	3	-2
c1csc(C2Nc3cccc4cccc(c34)N2)c1	.	1	-13	0	-7	7
Cc1ccccc1CNC(=O)c1ccc(CSCc2ccccc2)cc1	13	1	2	-3	-12	-13
Fc1cccc(NC(=S)NNc2c3ccccc3nc3ccccc23)c1	80*	43	-19	1	-13	10
CN1CCCN(Cc2ccccc2C(F)(F)F)CC1	10	-6	31	-4	81*	94*
COCCn1nnnc1C(c1ccccc1)N1CCN(C)CC1 (stereo not drawn)	4	0	15	-3	72*	-6
COC(C[C@@H](O)C[C@H](O)COCc1ccccc1)OC	-20	32	-29	.	-2	2
Cc1ccc2nc(-c3ccc(NC(=O)CNC4CC4)cc3)sc2c1	45	18	27	-2	80*	6
CCOc1cc(CNc2ccc(N3CCCC3)cc2)cc(Cl)c1OC	76*	18	6	-2	19	35*[fluorescence artefact?]
